High-throughput results as filed in PubChem.
The list is not random: actives were taken first. Their share in the collection is about 4.8%.
DAX1 inh-1: inhibitors of human orphan nuclear receptor DAX1 (NR0B1). HEK293 Gal4-DAX1 luciferase reporter, luminescence. inhibition, % at 6.75 µM. hit rate 0.99% among 340,000;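 active = inhibition above the mean over all tested compounds plus 3 SD, cut at about 4.2% in these data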;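 also: 0% = DAX1-transfected cells with DMSO and 100% = empty-vector control cells with DMSO; inhibition shows as a rise in luminescence from relieved DAX1 repression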
Target sequence (P51843 207-470 limits assumed): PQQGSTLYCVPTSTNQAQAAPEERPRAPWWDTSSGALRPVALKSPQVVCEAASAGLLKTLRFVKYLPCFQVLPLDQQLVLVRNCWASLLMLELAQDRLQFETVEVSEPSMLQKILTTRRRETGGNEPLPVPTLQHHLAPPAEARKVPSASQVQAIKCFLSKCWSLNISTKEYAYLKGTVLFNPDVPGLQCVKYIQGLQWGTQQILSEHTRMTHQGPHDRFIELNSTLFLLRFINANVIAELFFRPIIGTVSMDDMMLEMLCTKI
hgDAF-12 ag: activates the H. glycines DAF-12 receptor ligand-binding domain; HEK293 GAL4-hgDAF12 UAS-luciferase reporter, agonist luminescence; normalized to butyrate control; activation, % at 6.8 µM; hit rate 1.8% among 370,000;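 active = activation above a cutoff set at the mean of all screened compounds plus 3 SD, cut at about 10% in these data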;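 also: 0% = DMSO wells and 100% = sodium butyrate wells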
DAX1 inh-2: DAX1 (NR0B1) inhibition, primary screen | HEK293T StAR-luciferase reporter, SF-1/DAX-1 repression relief | hit rate 1.1% among 370,000 | inhibition, % at 6.8 µM;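 active = inhibition above the mean over all tested compounds plus 3 SD, cut at about 3.6% in these data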;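 also: 0% = DAX-1 cells with DMSO and 100% = cells lacking DAX-1 with DMSO; higher inhibition means more luminescence from relief of DAX-1 repression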
ssDAF-12 act: activators of S. stercoralis DAF-12 nuclear receptor | HEK293 ssDAF-12/GRIP1 lit1-tk-luc reporter, luminescence; % of 3 µM dafachronic acid response | activation, % at 6.8 µM | hit rate 1% among 370,000;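 active = activation above the mean over all tested compounds plus 3 SD, cut at about 0.9% in these data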;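 also: 0% = DMSO-only wells and 100% = 3 µM delta7-dafachronic acid wells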
SMARCA2 act: increases SMARCA2 function in MMTV reporter cells; MG213 cells, MMTV-luciferase reporter, dexamethasone, overnight; hit rate 1% among 370,000; activation, % at 9.1 µM; in the data active = activation above about 7.8%;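 also: 0% = vehicle wells and 100% = reference activator wells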
hcDAF12 agonist: activators of H. contortus DAF-12 nuclear receptor; activation, % at 6.8 µM; hit rate 1.4% among 370,000; HEK293 hcDAF-12 lit1-tk-luc reporter, luminescence; 0% DMSO, 100% Δ7-dafachronic acid;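 active = activation above the mean of all tested compounds plus 3 SD, cut at about 5.5% in these data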;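 also: 100% = response to 3 µM Δ7-dafachronic acid high control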
* marks the source's active call; other numbers are inactive results.

For O=C(O)c1ccc(-c2ccccc2)[nH]1 the results were DAX1 inh-1 1.8, hgDAF-12 ag -2.1, DAX1 inh-2 -0.3, ssDAF-12 act -0.1, SMARCA2 act 1.2 and hcDAF12 agonist 0.6.
Screening O=C(O)c1cccc(NC(=S)NC(=O)c2ccncc2)c1 returned DAX1 inh-1 0.2, hgDAF-12 ag 3.0, DAX1 inh-2 -0.4, ssDAF-12 act -1.1, SMARCA2 act 2.7 and hcDAF12 agonist -0.3.
Nc1n[nH]c(N)c1N=Nc1ccc2c(c1)OCO2 was read as DAX1 inh-1 4.8*, hgDAF-12 ag 8.8, DAX1 inh-2 0.8, ssDAF-12 act -0.8, SMARCA2 act 5.7 and hcDAF12 agonist 1.6.
Cn1c(CNC(=O)C(Cc2ccccc2)NC(=O)c2cccc(F)c2)cc(=O)n(C)c1=O (stereo not drawn) was read as DAX1 inh-1 -0.2, hgDAF-12 ag 0.8, DAX1 inh-2 0.1, ssDAF-12 act 0.0, SMARCA2 act -1.5 and hcDAF12 agonist -0.6.
`COC(=O)[C@H]1C[C@@]2(n3ccc4ccccc43)c3ccccc3N(S(=O)(=O)c3ccccc3)[C@H]2N1C(=O)CNC1CCCCC1` gave hgDAF-12 ag -0.8, DAX1 inh-2 -1.5, ssDAF-12 act -0.9, SMARCA2 act -0.9 and hcDAF12 agonist -1.0.
Screening Cc1ccc(NC(=O)c2ccc(Nc3ccccc3F)nc2)cc1 returned DAX1 inh-1 0.1, hgDAF-12 ag 5.5, DAX1 inh-2 -0.4, ssDAF-12 act 1.2*, SMARCA2 act 4.3 and hcDAF12 agonist 1.7.
`CCCc1c(C(=O)NNc2ccccc2OC)cnn1-c1ccccc1` gave DAX1 inh-1 -0.2, hgDAF-12 ag 1.6, DAX1 inh-2 0.0, ssDAF-12 act -1.4, SMARCA2 act -0.2 and hcDAF12 agonist -1.3.
For O=C(Nc1nc2ccc([N+](=O)[O-])cc2s1)C1CCCO1 (stereo not drawn) the results were DAX1 inh-1 5.4*, hgDAF-12 ag 6.3, DAX1 inh-2 0.7, ssDAF-12 act -0.2, SMARCA2 act 7.1 and hcDAF12 agonist 2.1.
c1ccc(COc2ccc3nocc3c2)cc1 was read as DAX1 inh-1 3.6, hgDAF-12 ag 10.7*, DAX1 inh-2 0.7, ssDAF-12 act -0.7, SMARCA2 act 5.0 and hcDAF12 agonist 4.1.
CC1(C)Cc2cccc(OCC(=O)NCCc3ccc(S(N)(=O)=O)cc3)c2O1 was read as DAX1 inh-1 0.4, hgDAF-12 ag 3.4, DAX1 inh-2 0.6, ssDAF-12 act -1.5, SMARCA2 act -2.6 and hcDAF12 agonist -2.0.
`O=C1C(c2ccccc2)=NCCN1C(c1ccc(F)cc1)c1nc2ccccc2[nH]1` (stereo not drawn) gave hgDAF-12 ag 2.3, DAX1 inh-2 -0.5, ssDAF-12 act 0.3, SMARCA2 act 4.7 and hcDAF12 agonist 6.1*.
For Cc1ccc(/C=N/Nc2nc(C(C)(C)C)cs2)o1 the results were DAX1 inh-1 -0.8, hgDAF-12 ag 5.4, DAX1 inh-2 0.5, ssDAF-12 act -0.3, SMARCA2 act 0.0 and hcDAF12 agonist 4.0.
For Cc1[nH]c2ccc(C(=O)N3CCCC3)cc2c1C the results were DAX1 inh-1 0.2, hgDAF-12 ag -1.9, DAX1 inh-2 0.3, ssDAF-12 act -1.4, SMARCA2 act 1.8 and hcDAF12 agonist -1.5.
`CCCC[C@H]1C2CC(OC(=O)Nc3ccccc3)C(C2)[C@H]2CCCCN21` (stereo partly drawn) gave hgDAF-12 ag 0.3, DAX1 inh-2 0.5, ssDAF-12 act -1.1, SMARCA2 act -4.4 and hcDAF12 agonist -3.2.
Cc1ccc(/C=N/Nc2ncnc3nc[nH]c23)cc1 was read as DAX1 inh-1 5.6*, hgDAF-12 ag 9.4, DAX1 inh-2 1.1, ssDAF-12 act -0.5, SMARCA2 act 5.1 and hcDAF12 agonist -0.8.
`Clc1ccc(-c2nnc(-c3ccccc3)nc2-c2c[nH]c3ccccc23)cc1` gave DAX1 inh-1 0.6, hgDAF-12 ag 6.0, DAX1 inh-2 0.0, ssDAF-12 act 1.6*, SMARCA2 act 1.4 and hcDAF12 agonist 4.3.
Screening COc1ccc2cc(C#N)c(SCC(=O)N3CCCC3)nc2c1 returned DAX1 inh-1 -0.3, hgDAF-12 ag 4.2, DAX1 inh-2 -0.6, ssDAF-12 act -1.0, SMARCA2 act 1.9 and hcDAF12 agonist -2.5.
For CC(=O)NC1(C(F)(F)F)C(=O)Nc2c1c(=O)[nH]c(=O)n2CC(C)C (stereo not drawn) the results were DAX1 inh-1 -0.2, hgDAF-12 ag 0.9, DAX1 inh-2 -0.2, ssDAF-12 act -2.0, SMARCA2 act -2.3 and hcDAF12 agonist -0.6.
Screening CCN(CC)CCNC(=O)CNC(=O)c1nn(-c2ccc(OC)c(OC)c2)c(=O)c2ccccc12 returned DAX1 inh-1 4.9*, hgDAF-12 ag 1.4, DAX1 inh-2 -0.3, ssDAF-12 act -1.4, SMARCA2 act -1.4 and hcDAF12 agonist 2.1.
For COc1ccc(OC)c(/C=C/C(=O)NC2=NCCS2)c1 the results were DAX1 inh-1 -0.3, hgDAF-12 ag 1.8, DAX1 inh-2 1.0, ssDAF-12 act -0.8, SMARCA2 act 0.0 and hcDAF12 agonist 2.0.
For CCN(CC(=O)Nc1ccc(NC(C)=O)cc1)C(=O)C1(c2ccccc2)CC1 the results were DAX1 inh-1 -0.3, hgDAF-12 ag -1.3, DAX1 inh-2 0.9, ssDAF-12 act -1.4, SMARCA2 act 0.3 and hcDAF12 agonist 0.3.
Clc1ccc(NN(Cc2ccncc2)c2ccc(Cl)cc2)cc1 was read as DAX1 inh-1 0.7, hgDAF-12 ag -0.2, DAX1 inh-2 -0.2, ssDAF-12 act -0.9, SMARCA2 act -2.4 and hcDAF12 agonist -0.7.
COc1ccc(/C=C/C(=O)Nc2cc(C)nn2-c2nc3ccccc3n2Cc2cccc([N+](=O)[O-])c2)cc1 was read as DAX1 inh-1 2.4, hgDAF-12 ag 3.5, DAX1 inh-2 1.6, ssDAF-12 act 1.0*, SMARCA2 act -0.1 and hcDAF12 agonist 4.2.
`COc1ccc(-c2nnc(-c3ccccc3O)o2)cc1` gave DAX1 inh-1 0.5, hgDAF-12 ag 12.2*, DAX1 inh-2 1.9, ssDAF-12 act 0.2, SMARCA2 act 3.9 and hcDAF12 agonist 2.4.
CC1CCC(NC(=O)Cn2ncc3ccccc32)CC1 (stereo not drawn) was read as DAX1 inh-1 6.5*, hgDAF-12 ag 1.6, DAX1 inh-2 1.5, ssDAF-12 act -0.4, SMARCA2 act 2.1 and hcDAF12 agonist 1.8.
`O=C(C1CCCCC1)N1CCC2CC1c1cc(Cl)ccc12` (stereo not drawn) gave DAX1 inh-1 -0.4, hgDAF-12 ag 2.4, DAX1 inh-2 -0.7, ssDAF-12 act -0.9, SMARCA2 act -2.8 and hcDAF12 agonist -0.9.
`CC1CC(C)CN(C(=O)c2ccc(S(=O)(=O)N3CC(C)CC(C)C3)cc2)C1` (stereo not drawn) gave DAX1 inh-1 -2.3, hgDAF-12 ag -3.6, DAX1 inh-2 -0.4, ssDAF-12 act -1.4, SMARCA2 act -3.5 and hcDAF12 agonist -3.6.
